Most compounds without a hit are left out; they make up all but 7.6% or so of the library.
KB-V1 cytotox = KB-V1 MDR subline cytotoxicity; KB-V1 MDR cells viability, CellTiter-Glo, 72 h; Potency, µM (series often up to 46.1 µM), usual class: cytotoxic; 3.4% of 400,000 active; AID 1347076; also: nearly all actives have a fitted effect of over 60% in size
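Following 72 h at 37 degrees C with compound, KB-V1 cell viability was read by CellTiter-Glo luminescence, medium being phenol-red-free DMEM plus 10% FBS; concentration-response parameters came from normalized, curve-fitted qHTS data.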
hERG WT inh = inhibitors of human wildtype KCNH2 potassium channel. AID 720551. 0.37% of 340,000 active. activity change, % at 1.84 µM. U2OS, BacMam KCNH2, thallium flux FluxOr; stronger effect = lower value;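 active = maximum activity change below -70%; inconclusive = maximum activity change between -70% and -50%; inactive = maximum activity change above -50%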
Target sequence (Q12809 whole entry, looked up): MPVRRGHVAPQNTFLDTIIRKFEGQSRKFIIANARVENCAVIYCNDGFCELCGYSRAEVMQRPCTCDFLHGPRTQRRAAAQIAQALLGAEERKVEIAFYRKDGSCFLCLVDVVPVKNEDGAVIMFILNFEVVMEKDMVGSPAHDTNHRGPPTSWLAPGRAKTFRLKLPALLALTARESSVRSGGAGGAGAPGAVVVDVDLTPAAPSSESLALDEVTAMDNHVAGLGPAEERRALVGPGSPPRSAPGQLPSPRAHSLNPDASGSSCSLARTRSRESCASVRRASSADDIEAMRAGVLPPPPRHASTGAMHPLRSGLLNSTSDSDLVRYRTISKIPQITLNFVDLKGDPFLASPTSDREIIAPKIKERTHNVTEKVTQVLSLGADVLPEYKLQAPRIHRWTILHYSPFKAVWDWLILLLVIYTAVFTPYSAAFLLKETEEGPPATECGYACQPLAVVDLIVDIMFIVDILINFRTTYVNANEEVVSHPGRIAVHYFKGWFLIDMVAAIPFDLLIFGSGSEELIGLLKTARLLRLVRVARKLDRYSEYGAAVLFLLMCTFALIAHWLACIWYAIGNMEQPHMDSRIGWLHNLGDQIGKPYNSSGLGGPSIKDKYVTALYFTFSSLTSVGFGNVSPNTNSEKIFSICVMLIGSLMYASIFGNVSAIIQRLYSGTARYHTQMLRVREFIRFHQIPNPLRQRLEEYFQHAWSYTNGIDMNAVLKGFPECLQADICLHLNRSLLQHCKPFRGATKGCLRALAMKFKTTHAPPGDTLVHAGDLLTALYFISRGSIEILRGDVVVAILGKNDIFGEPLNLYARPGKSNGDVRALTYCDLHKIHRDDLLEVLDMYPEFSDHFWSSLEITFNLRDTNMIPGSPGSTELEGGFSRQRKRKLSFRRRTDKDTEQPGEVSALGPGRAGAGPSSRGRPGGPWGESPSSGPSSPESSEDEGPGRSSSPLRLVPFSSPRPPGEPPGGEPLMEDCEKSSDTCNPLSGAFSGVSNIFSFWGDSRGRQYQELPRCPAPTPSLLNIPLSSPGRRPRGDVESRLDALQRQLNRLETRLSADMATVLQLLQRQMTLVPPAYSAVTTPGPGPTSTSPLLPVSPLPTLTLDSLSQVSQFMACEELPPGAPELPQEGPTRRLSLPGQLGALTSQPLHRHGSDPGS
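U2OS cells were transduced with wild-type KCNH2 virus (2.03 x 10^8 / mL) for 4 h at room temperature, then cultured overnight at 37 C. Thallium flux was read with FluxOr dye. Rate constants were normalized to DMSO controls.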
MCF10A rerep = inducers of DNA re-replication in MCF 10A breast cells; AID 624296; 2.9% of 350,000 active; MCF 10A DNA re-replication, Hoechst nuclear intensity, 48 h; Potency, µM (highest dose often 46.1 µM), hits mostly activators; also: nearly all actives have a fitted effect of over 50% in size
SW480 rerep = DNA re-replication induction in SW480 cells; SW480 DNA re-replication, Hoechst DNA content imaging, 48 h; Potency, µM (highest dose often 46.1 µM), usual class: activators; 1.8% of 340,000 active; also: nearly all actives have a fitted effect of over 55% in size
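Quantitative HTS format with DMSO vehicle controls; 48 hr drug incubation at 37 C, then 40 min Hoechst staining and scanning imager measurement at 405 nm excitation.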
KB-3-1 tox = KB-3-1 parental cell cytotoxicity; KB-3-1 viability, CellTiter-Glo ATP luminescence, 72 h; Potency, µM (highest dose often 46.1 µM), usual class: cytotoxic; 1.4% of 400,000 active; also: nearly all actives have a fitted effect of over 60% in size
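Here the drug-naive KB-3-1 line serves as comparator for MDR sub-line selectivity; cells received compound titrations, 72 h at 37 °C, then CellTiter-Glo readout.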
KCNH2 3.1 inh = blocks the human KCNH2 3.1 channel isoform; U2OS KCNH2 3.1, thallium flux FluxOr; stronger effect = lower value; activity change, % (tested at about 1.8 µM); 0.95% of 340,000 active; AID 720553;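 active = maximum activity change below -70%; inconclusive = maximum activity change from -70% to -50%; inactive = maximum activity change above -50%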;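 also: thallium influx rate constant from kinetic fluorescence after stimulation buffer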
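Measured as rate of thallium-driven FluxOr signal in transduced U2OS cells carrying the 3.1 channel, read kinetically for 2 min upon stimulation; values are rate constants scaled to DMSO control wells.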
Hits are given with their value; n = inactive; u = inconclusive; x = no result given; [ ] = dose if it differs, or a comment. Unless noted, calls follow the shape of the dose curve; as a rule, active = well fitted curve in the direction sought with a large enough effect; inconclusive = small, poorly fitted or top-dose-only effect, or another doubt; inactive = no such curve, though single readings can be large; an effect the other way counts as inactive or inconclusive.

SMILES	KB-V1 cytotox	hERG WT inh	MCF10A rerep	SW480 rerep	KB-3-1 tox	KCNH2 3.1 inh
CCOc1ccc(Cl)cc1S(=O)(=O)n1cnc2ccccc21	4.47µM	n	7.94µM	n	u	n
CC(C)(C)c1nnc(SCC(=O)Nc2ccc(N3CCCCC3)cc2)n1N	n	n	u	n	n	n
CC1CN(c2ccc(C(=O)c3ccccc3C(=O)O)cc2[N+](=O)[O-])CC(C)O1 (stereo not given)	n	n	n	n	n	n
Cc1cc(N2CCN(c3ccc([N+](=O)[O-])c4cccnc34)CC2)c2ccccc2n1	u	-108	u	n	16µM	-103
NC(=O)c1ccsc1NC(=O)c1ccc(S(=O)(=O)N2CCCc3ccccc32)cc1	u	n	u	u	23.1µM	n
Cc1cccc(NC(=O)c2ccc(S(=O)(=O)NCc3ccco3)cc2)n1	u	n	n	n	n	n
Nc1ccc(C#Cc2c(-c3ccsc3)oc3ccc(N4CCOCC4)cc23)cc1	n	n	13µM	n	n	n
Cc1ccc(Cl)cc1NC(=O)C[n+]1ccc(Cc2ccc([N+](=O)[O-])cc2)cc1	u	n	u	n	10.3µM	n
O=C(NCc1ccco1)C(c1ccccc1)N(CC1CCCO1)C(=O)Cn1nnc2ccccc21 (stereo not given)	20.6µM	n	n	u	n	n
Cc1cccc(-n2c(C)cc(/C=C3\C(=N)N4N=C(CC(C)C)SC4=NC3=O)c2C)c1	n	n	n	n	n	n
O=C(Nc1ccc(OC(F)(F)F)cc1)C1CCCN(S(=O)(=O)c2cccc3nonc23)C1 (stereo not given)	n	x	x	x	n	x
CCOc1ncccc1C(=O)Nc1ccc2c(c1)OCO2	u	n	n	n	u	n
CCOC(=O)C1CCCN(c2nc3c(S(=O)(=O)c4ccc(Br)cc4)nnn3c3ccsc23)C1 (stereo not given)	u	x	x	x	n	x
CC(=O)NC(c1ccccc1)c1nc(-c2cccc(F)c2)cs1 (stereo not given)	n	x	x	x	n	x
COc1ccc(-c2cn3cc(Cl)ccc3n2)cc1OC	16µM	n	n	n	n	n
COc1cccc(CN2CCN(C(c3ccccc3)c3ccccc3)CC2)c1O	n	n	u	u	u	-74.1
O=C(Nc1cccc(-n2cccn2)c1)C1CCCN(Cc2cc3ccccc3[nH]2)C1 (stereo not given)	n	n	20.6µM	u	n	n
COc1ccc(NC(=O)Cc2cccs2)cc1S(=O)(=O)N1CCCCC1	n	n	n	n	n	n
O=C(CSc1ncccn1)Nc1ncc(C(F)(F)F)cc1Cl	n	n	2.06µM	n	n	n
CCN(CCCC(=O)c1ccc(F)cc1)CCc1ccccc1	u	u	n	n	n	-90
C[N+]1(C)[C@@H]2CC(OC(=O)C(O)(c3cccs3)c3cccs3)C[C@H]1[C@@H]1O[C@@H]12 (stereo not given in full)	x	x	n	n	x	x
N#C/C(=C\c1ccccc1OCC(=O)O)c1nc2ccccc2[nH]1	n	n	n	n	n	n
CS/C(=C(/C#N)S(=O)(=O)c1ccc(Cl)cc1)N1CCOCC1	n	n	n	n	n	n
COc1ccc(CCNC(=O)C2CCN(S(=O)(=O)N3CC(C)CC(C)C3)CC2)cc1OC (stereo not given)	21µM	n	n	n	n	n
Cc1ccc(-n2nc3c(=O)n(CC(=O)NCCC(C)C)nc(C)c3c2C)cc1	n	x	x	x	n	x
SMILES	KB-V1 cytotox	hERG WT inh	MCF10A rerep	SW480 rerep	KB-3-1 tox	KCNH2 3.1 inh
O=C1NCCN1CCNS(=O)(=O)c1cc(C(F)(F)F)cc(C(F)(F)F)c1	n	n	n	n	n	n
Cc1cc(C)cc(NC(=O)CCC(=O)Nc2cc(C)on2)c1	n	n	n	n	n	n
N#C/C(C(=O)NCc1ccco1)=C1/SC=C(c2ccccc2)N1c1ccccc1	n	n	u	29.1µM	n	n
CN1CCN(C(=O)CCN2C(=O)S/C(=C/c3ccc(Cl)cc3)C2=O)CC1	u	n	u	n	n	n
COc1ccc2c(c1)-c1c(ssc1=S)C(C)(C)N2	u	n	11.6µM	n	n	n
Cc1c(C#N)c(NC(=O)CCl)n(Cc2ccccc2)c1C	u	n	u	u	10.3µM	n
CCOc1ccc(S(=O)(=O)Nc2ccc3oc(C)c(C(=O)OCCOC)c3c2)cc1	u	x	x	x	5.8µM	x
COc1ccccc1N(C)S(=O)(=O)c1ccc(C)c(C(=O)NC(C)c2ccccn2)c1 (stereo not given)	9.2µM	n	n	n	n	n
CC(=NCCc1c(C)[nH]c2ccc(C)cc12)C1=C(O)CC(c2ccccc2)CC1=O (stereo not given)	5.8µM	n	2.3µM	6.5µM	5.8µM	n
O=C(Nc1ccccc1C(=O)Nc1ccccn1)c1cccc([N+](=O)[O-])c1	n	n	3.7µM	n	n	n
CCOC(=O)c1ccc(Nc2nc(-c3cccnc3)nc3ccccc23)cc1	n	n	18µM	u	n	n
COc1ccc(C(=O)N(CCc2ccccc2)Cc2ccccc2)c(OC)n1	8.2µM	n	u	n	u	n
CN(C)C(CNC(=O)c1cccc(S(=O)(=O)N2CC3(C)CC2CC(C)(C)C3)c1)c1ccco1 (stereo not given)	n	n	n	n	n	n
CCOC(=O)Nc1ccc(N2CCOCC2)c(S(=O)(=O)Nc2ccc(Cl)cc2)c1	u	n	u	20.6µM	n	n
CCOC(=O)c1ccccc1NC(=O)CN(c1ccccc1)S(=O)(=O)c1ccc(OCC)cc1	n	x	x	x	n	x
Cc1cc(OCC(=O)Nc2sc3c(c2C(N)=O)CCCC3)ccc1C(C)C	u	x	x	x	n	x
O=C(Nc1ccc(Br)cn1)c1cccc(C(=O)Nc2ccc(Br)cn2)c1	n	n	n	u	n	-77.0
COc1ccc(CCC(=O)Nc2ncc(C)s2)cc1OC	n	n	n	u	u	n
Cc1cc(NCCCn2ccnc2)n2nc(C)c(-c3ccc(Cl)cc3)c2n1	23.1µM	n	n	n	u	n
COc1ccc(C#Cc2c(C=O)n(C)c3ccccc23)cc1	n	n	u	21µM	u	n
COC(=O)c1sccc1NC(=O)CSc1ccc(Cl)cc1	23µM	n	n	n	n	n
Cc1ccc(/C=N/n2c(-c3cccnc3)n[nH]c2=S)s1	n	n	n	n	n	n
CCCOc1nc2c(c(=O)n(C)c(=O)n2C)n1C	n	n	n	n	n	n
O=C(COc1ccc(Br)cc1Cl)NNC(=O)c1ccccc1	n	n	n	n	n	n
COC(=O)C(NNc1ccccc1C)(NC(=O)c1ccc(F)cc1)C(F)(F)F (stereo not given)	n	n	n	n	n	n
NC(=O)Cn1c(=O)n(CCCCCC(=O)NCc2ccc(F)cc2)c(=O)c2sccc21	n	x	x	x	n	x

Source: PubChem BioAssay
